Source: PubChem BioAssay (Broad Institute)
This excerpt belongs to a sample that is enriched for hits.
miR-122 inh – raises miR-122 sensor activity in Huh7 cells; Huh7 psiCHECK-miR122 Renilla luciferase sensor, 48 h; activation, % at 12.5 µM; hit rate 0.14% among 340,000;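 active means mean activation of 30% or more, with every replicate also reaching 30%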;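 further: 0% = median of neutral control wells and 100% = median of positive control wells; higher luciferase signal means stronger suppression of miR-122 activity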
The depositor's hits bear a star.

SMILES	miR-122 inh
C[C@H]1CN([C@@H](C)CO)S(=O)(=O)c2ccc(Br)cc2O[C@@H]1CN(C)Cc1ccccn1	0.6
COc1ccccc1C#Cc1ccc2c(c1)O[C@H](CN(C)Cc1cncnc1)[C@@H](C)CN([C@@H](C)CO)S2(=O)=O	-6.9
COc1ccc(C#Cc2ccc3c(c2)O[C@H](CN(C)C(=O)NC2CCCCC2)[C@@H](C)CN([C@@H](C)CO)S3(=O)=O)cc1	-3.4
COC(=O)c1c(N)nc(C)n1-c1ccc(OC)cc1	33.8*
COc1cc(Cl)cc(/C=N\NC(=O)c2ccc3c(c2)OCO3)c1O	40.5*
CN1C(=O)c2cc(NC(=O)Cc3cccs3)ccc2OC[C@@H]2O[C@H](CC(=O)NCc3ccc(-c4ccccc4)cc3)CC[C@@H]21	-188.3
CC(=O)N(C)C[C@@H]1Oc2cc(C#CC3CCCCC3)ccc2S(=O)(=O)N([C@@H](C)CO)C[C@@H]1C	2.7
COc1ccc(C#Cc2cnc3c(c2)C(=O)N([C@H](C)CO)C[C@H](C)[C@H](CN(C)CC2CCOCC2)O3)cc1	-4.7
C[C@@H]1CN([C@@H](C)CO)C(=O)Cc2cc(NC(=O)Nc3ccc(C(F)(F)F)cc3)ccc2O[C@@H]1CN(C)C(=O)Nc1cccc2ccccc12	-264.9
COc1cc2c(cc1OC)C(c1ccc(-c3ccc(Cl)c(Cl)c3)o1)=NCC2	44.2*
Cc1ccc(C2CN=NC23CCc2ccccc2C3=O)cc1 (stereo unspecified)	50.6*
C[C@H]1CN([C@@H](C)CO)C(=O)c2cc(C#Cc3cccc(F)c3)cnc2O[C@H]1CN(C)C(=O)C1CC1	6.8
CCCNC(=O)N(C)C[C@@H]1Oc2cc(Br)ccc2S(=O)(=O)N([C@H](C)CO)C[C@H]1C	3.8
C[C@H](CO)N1C[C@H](C)[C@H](CN(C)CC2CC2)Oc2ncc(-c3cccc(C(=O)N(C)C)c3)cc2C1=O	11.1
CCCNC(=O)N(C)C[C@@H]1Oc2ncc(-c3ccc(C(=O)N(C)C)cc3)cc2C(=O)N([C@@H](C)CO)C[C@@H]1C	1.3
CCNC(=O)Nc1ccc2c(c1)C(=O)N(C)[C@H]1CC[C@H](CC(=O)Nc3cccc(F)c3)O[C@@H]1CO2	66.7*
C[C@H]1CN([C@@H](C)CO)C(=O)c2cc(-c3cccc(F)c3)cnc2O[C@H]1CN(C)Cc1ccncc1	3.3
COc1ccccc1-c1cnc2c(c1)C(=O)N([C@H](C)CO)C[C@H](C)[C@@H](CN(C)C(=O)c1ccccc1)O2	-14.0
C[C@H](CO)N1C[C@H](C)[C@@H](CN(C)C(=O)c2ccncc2)Oc2cc(C#C[C@@H](C)O)ccc2S1(=O)=O	-7.1
CC(C)C#Cc1ccc2c(c1)O[C@@H](CN(C)C(=O)CC1CC1)[C@H](C)CN([C@@H](C)CO)S2(=O)=O	-0.5
O=C(Nc1ccccc1F)N1C[C@@H]2[C@H](c3ccccc31)[C@@H](CO)N2C(=O)C1CCCC1	-130.0
C[C@@H]1CN([C@@H](C)CO)C(=O)c2cc(-c3cncnc3)cnc2O[C@H]1CN(C)Cc1ccc(F)cc1	5.2
C[C@H]1CN([C@@H](C)CO)S(=O)(=O)c2ccc(-c3ccccc3)cc2O[C@@H]1CN(C)C(=O)CC1CC1	-32.9
C[C@@H]1CN([C@H](C)CO)C(=O)c2cc(-c3cccnc3)cnc2O[C@@H]1CN(C)S(C)(=O)=O	-3.9
CCC(=O)N1C[C@H](C)[C@@H](OC)CN(C)C(=O)c2ccc(NC(=O)C3CCCCC3)cc2OC[C@H]1C	-1.8
SMILES	miR-122 inh
C[C@H](O)C#Cc1ccc2c(c1)O[C@@H](CN(C)Cc1cncnc1)[C@@H](C)CN([C@H](C)CO)S2(=O)=O	3.6
CC(=O)Nc1ccc(-c2cc(-c3ccc(NC(C)=O)cc3)nc(-c3ccc(NC(C)=O)cc3)n2)cc1	31.9*
COc1ccccc1C(=O)Nc1ccc2c(c1)C(=O)N(C)[C@H]1CC[C@H](CC(=O)NCc3ccc(Cl)c(Cl)c3)O[C@H]1CO2	-307.8
CCC(=O)Nc1ccc2c(c1)C(=O)N(C)C[C@H](OC)[C@H](C)CN(Cc1ccccc1OC)[C@H](C)CO2	1.2
CO[C@@H]1CN(C)C(=O)c2cc(NC(=O)Cc3ccccc3)ccc2OC[C@@H](C)N(C)C[C@@H]1C	1.8
C[C@H](CO)N1C[C@H](C)[C@H](CN(C)C(=O)c2cccnc2)Oc2cc(/C=C/c3ccccc3)ccc2S1(=O)=O	-3.4
C[C@H]1CN([C@@H](C)CO)S(=O)(=O)c2ccc(C#Cc3ccccc3)cc2O[C@@H]1CN(C)C(=O)Nc1ccc2c(c1)OCO2	-50.6
CCCC#Cc1ccc2c(c1)O[C@H](CN(C)C(=O)c1ccccn1)[C@@H](C)CN([C@H](C)CO)S2(=O)=O	-128.0
COc1ccc(S(=O)(=O)Nc2cc(Cl)ccc2OC)cc1	-137.5
Cc1sc2ncnc(N/N=C/c3ccccc3O)c2c1C	36.5*
Cc1ccc(S(=O)(=O)N(C)C[C@H]2Oc3cc(C#CC4CCCC4)ccc3S(=O)(=O)N([C@@H](C)CO)C[C@@H]2C)cc1	-62.0
C[C@@H]1CN([C@H](C)CO)C(=O)Cc2cc(NC(=O)Nc3ccc(C(F)(F)F)cc3)ccc2O[C@@H]1CN(C)C(=O)Nc1cccc2ccccc12	-112.2
C[C@@H]1CN([C@H](C)CO)S(=O)(=O)c2ccc(Br)cc2O[C@H]1CN(C)C(=O)c1ccc2c(c1)OCO2	-1.4
CCC(=O)N1[C@H](CO)[C@H](c2ccccc2)[C@@H]1CN(CC)C(=O)c1ccccc1	36.4*
C[C@@H]1CN([C@H](C)CO)S(=O)(=O)c2ccc(-c3ccc(C(=O)N(C)C)cc3)cc2O[C@@H]1CN(C)C	3.6
COc1cccc(-c2ccc3c(c2)O[C@H](CN(C)C(=O)C2CCOCC2)[C@H](C)CN([C@@H](C)CO)S3(=O)=O)c1	38.6*
C[C@H]1CN([C@@H](C)CO)S(=O)(=O)c2ccc(C#Cc3ccncc3)cc2O[C@@H]1CN(C)C(=O)C1CCCCC1	-28.7
COc1cccc2c1C(=O)c1c(O)c3c(c(O)c1C2=O)C[C@@](O)(C(=O)CO)C[C@@H]3O[C@H]1C[C@H](N)[C@H](O)[C@H](C)O1	68.7*
O=C(Cc1cccc2ccccc12)Nc1ccc(OC(F)F)c(Cl)c1	-94.0
C[C@H](CO)N1C[C@H](C)[C@H](CN(C)Cc2ccccc2C(=O)O)Oc2ncc(C3=CCCCC3)cc2C1=O	-0.1
C[C@H](CO)N1C[C@H](C)[C@@H](CN(C)C(=O)Cc2ccccn2)Oc2ncc(/C=C/c3ccccc3)cc2C1=O	4.9
CNC[C@H]1Oc2cc(C#CCC3CCCC3)ccc2S(=O)(=O)N([C@@H](C)CO)C[C@@H]1C	-14.2
CCCC(=O)Nc1ccc2c(c1)C(=O)N(C)[C@@H]1CC[C@H](CC(=O)NCCN3CCCCC3)O[C@H]1CO2	50.0*
C/C=C/c1cnc2c(c1)C(=O)N([C@@H](C)CO)C[C@H](C)[C@H](CN(C)C(=O)Nc1cccc(OC)c1)O2	-2.5
COCC#Cc1ccc2c(c1)O[C@@H](CN(C)C(C)=O)[C@@H](C)CN([C@@H](C)CO)S2(=O)=O	8.9
SMILES	miR-122 inh
C[C@@H]1CN([C@H](C)CO)S(=O)(=O)c2ccc(C#CC3CC3)cc2O[C@@H]1CN(C)C(=O)c1cccc(F)c1	43.8*
C[C@@H]1CN([C@H](C)CO)C(=O)c2cc(Br)cnc2O[C@@H]1CN(C)Cc1cccc(F)c1	2.9
CC(C)C(=O)Nc1ccc2c(c1)C(=O)N(C)[C@H]1CC[C@H](CC(=O)NCc3cccc(F)c3)O[C@@H]1CO2	-300.0
Cc1ccc(-c2cnc3c(c2)C(=O)N([C@H](C)CO)C[C@H](C)[C@@H](CN(C)C(=O)Cc2cccnc2)O3)cc1	4.4
COc1ccccc1-c1cnc2c(c1)C(=O)N([C@H](C)CO)C[C@@H](C)[C@@H](CN(C)Cc1ccccc1)O2	-2.5
CCC(=O)Nc1ccc2c(c1)OC[C@H](C)N(C(=O)CN1CCOCC1)C[C@H](C)[C@@H](OC)CN(C)C2=O	-0.2
Cc1ccc(S(=O)(=O)N(C)C[C@@H]2Oc3ncc(C#Cc4cccc(F)c4)cc3C(=O)N([C@H](C)CO)C[C@@H]2C)cc1	13.3
